Assay results reported in PubChem BioAssay.

Test system: Neuregulin-1 EGF-like domain
Assay: binders of neuregulin-1 EGF-like domain, primary screen, biochemical, small-molecule microarray, 635 nm fluorescence (AID 1081);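 note: binding of the protein to compounds printed on small-molecule microarray slides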
Conditions: small-molecule microarray binding, higher = more signal

| SMILES | composite z-score |
| --- | --- |
| COc1ccc(-c2nc3c(c4c2C[C@H](C)OC4)CN(CCC(C)C)CC3)cc1 | 0.917 |
| CO[C@@H]1COC(=O)[C@@H]2CCCN2C(=O)[C@@H](C)COC(=O)[C@H](COCc2ccccc2)NC(=O)CC=C[C@H]1C | 0.253 |
| CCN1C(=O)[C@H]2[C@H]3[C@H](O)[C@H](O)CC(=NOC(C)CN4CCCCc5nc(C)c(C)cc54)[C@@H]3CC[C@H]2C1=O (stereo partly specified) | -0.274 |
| CCc1cc2c(nc1CC)CCN(CCC(C)=NO[C@@H](C)c1cc(-c3c(C)cc(C)cc3C)no1)C2 | -0.0858 |
| CO[C@H]1O[C@H](CO)[C@@H](OC(=O)Nc2ccc3c(c2)OCO3)[C@H](OC(=O)Nc2ccccc2-c2ccccc2)[C@@H]1OC(=O)Nc1ccccc1-c1ccccc1 | 1.17 |
| COC(=O)[C@@]1(Cc2ccc(F)cc2)[C@H]2c3cc(C(=O)N(C)C)n(Cc4ccc(OC)c(OC)c4)c3C[C@H]2CN1C(=O)c1ccccc1 | 1.44 |
| CC(C)NC(=O)[C@@]1(C)c2ccccc2C(=O)N(Cc2cc(F)cc(C(F)(F)F)c2)[C@H]1c1ccc(CO)cc1 | 1.17 |
| O=C1NC(=O)C2C1C=CC(C(O)Cc1ccccc1)N2Nc1ccccn1 (stereo unspecified) | 0.934 |
| CC[C@@H](c1ccccc1)n1c(=O)n2n(c1=O)[C@H]1[C@H](O)[C@@H]3O[C@@H]3C(=NOCC(C)C)[C@H]1CC2 | 0.493 |
| COc1cccc([C@H]2Oc3ccc(OC)cc3C(=NO[C@H](C)c3cn([C@@H]4COC[C@H]4O)nn3)[C@@H]2O)c1 | -0.168 |
| COCCOC(=O)N1C(=O)[C@@]2(c3cc(C#CCNC(N)=O)ccc31)[C@H](c1ccc(O)cc1)N1[C@H](c3ccccc3)[C@H](c3ccccc3)OC(=O)[C@H]1[C@@H]2C(=O)N1CCCCCCC1 | 1.07 |
